About 7,900 targets were measured; listed, in parts, are those with a hit and a random draw of the rest. About 0.6% of all pairs of compound and target were hits.
Key:
Test in all cases: log2 fold change, soluble protein after heating vs DMSO (PISA); higher = thermal stabilisation; K562 cells, 10 uM, 30 min; active = over 0.2 and 3.5 SD of the protein, either way, in both replicates (recomputed)
[1] = compound: Cc1ccc(NC(=O)c2ccc(CN3CC[C@H](N(C)C)C3)c(C(F)(F)F)c2)cc1Nc1nccc(-c2cncnc2)n1 [bafetinib]
Method in brief: (§1)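 Thermal stability values are relative to control samples and come from duplicates. They are expressed as log2 fold changes. For measurement, K562 cells (2×10^6 cells/mL) received 10 μM compound for 30 min, and aliquots were heated for 3 min over 48°C-58°C, pooled, and extracted at 4°C in PBS with 0.5% NP-40. Soluble protein, the supernatant after 21,000xg for 90 min, was quantified by TMTpro 16plex LC-MS/MS with equalised channel sums.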

[2] = compound: Cc1cccc(CC(=O)N2CCc3c2ccc(-c2cn(C)c4ncnc(N)c24)c3F)n1
Method in brief: as §1

[3] = compound: Cc1cn(-c2cc(NC(=O)c3ccc(C)c(Nc4nccc(-c5cccnc5)n4)c3)cc(C(F)(F)F)c2)cn1 [nilotinib]
Method in brief: as §1

[4] = compound: Cc1nc(Nc2n[nH]c3c2CN(C(=O)N[C@H](CN(C)C)c2ccccc2)C3(C)C)c2sccc2n1
Method in brief: as §1

[5] = compound: Cc1nc(Nc2ncc(C(=O)Nc3c(C)cccc3Cl)s2)cc(N2CCN(CCO)CC2)n1 [dasatinib]
Method in brief: as §1

[6] = compound: Cc1ncc(-c2ccnc(Nc3ccc(S(C)(=O)=O)cc3)n2)n1C(C)C
Method in brief: as §1

[7] = compound: Cn1cc(-c2ccc3c(c2)CCN3C(=O)Cc2cccc(C(F)(F)F)c2)c2c(N)ncnc21
Method in brief: as §1

[8] = compound: Cn1cc(-c2ccc3nnc(C(F)(F)c4ccc5ncccc5c4)n3n2)cn1
Method in brief: as §1

[9] = compound: Cn1cncc1[C@@](N)(c1ccc(Cl)cc1)c1ccc2c(c1)c(-c1cccc(Cl)c1)cc(=O)n2C [tipifarnib]
Method in brief: as §1

[10] = compound: FC(F)(F)c1ccc(/C=C/c2nc(COc3ccc(CCCCn4ccnn4)cc3)co2)cc1 [mubritinib]
Method in brief: as §1

[11] = compound: NC(=O)Nc1cc(-c2cccc(F)c2)sc1C(=O)N[C@H]1CCCNC1
Method in brief: as §1

[12] = compound: NC(=O)c1cnc(N[C@@H]2CCCC[C@@H]2N)nc1Nc1cccc(-n2nccn2)c1
Method in brief: as §1

[13] = compound: NC1(c2ccc(-c3nc4ccn5c(=O)[nH]nc5c4cc3-c3ccccc3)cc2)CCC1
Method in brief: as §1

[14] = compound: NCC(=O)Nc1ccc(-n2nc(C(F)(F)F)cc2-c2ccc3c(ccc4ccccc43)c2)cc1
Method in brief: as §1

[15] = compound: Nc1ccccc1NC(=O)c1ccc(CNC(=O)OCc2cccnc2)cc1 [entinostat]
Method in brief: as §1

[16] = compound: O=C(CCCCCCC(=O)Nc1ccccc1)NO [vorinostat]
Method in brief: as §1

[17] = compound: O=C(CCCCCCNC(=O)c1cnc(N(c2ccccc2)c2ccccc2Cl)nc1)NO [citarinostat]
Method in brief: as §1

[18] = compound: O=C(O)c1ccc2c(c1)nc(Nc1cccc(Cl)c1)c1ccncc12 [silmitasertib]
Method in brief: as §1

[19] = compound: O=C1NC(=O)C(c2cnc3ccccn23)=C1c1cn2c3c(cc(F)cc13)CN(C(=O)N1CCCCC1)CC2
Method in brief: as §1

[20] = compound: c1cc(OCCN2CCCCC2)cc(-c2n[nH]c3ccc(-c4nnc[nH]4)cc23)c1
Method in brief: as §1

Measured: log2 fold change

TNFRSF10A (UniProt O00220)
inactive: [1] -0.044 | [2] -0.051 | [3] 0.061 | [4] -0.055 | [5] -0.015 | [6] 0.058 | [7] -0.082 | [8] -0.005 | [9] -0.054 | [10] -0.05 | [11] -0.097 | [12] -0.019 | [13] 0.06 | [14] 0.029 | [15] -0.202 | [16] -0.178 | [17] -0.011 | [18] 0.028 | [19] -0.069 | [20] -0.07

WASHC3 (UniProt Q9Y3C0)
active: [13] -0.271
inactive: [1] -0.06 | [2] -0.032 | [3] -0.042 | [4] 0.001 | [5] 0.047 | [6] 0.028 | [7] 0.035 | [8] 0.048 | [9] 0.029 | [10] 0.003 | [11] -0.037 | [12] 0.1 | [14] -0.029 | [15] -0.011 | [16] -0.053 | [17] 0.016 | [18] 0.075 | [19] -0.054 | [20] -0.005

TNFAIP8 isoform 4 (UniProt O95379)
inactive: [1] -0.079 | [2] 0.014 | [3] -0.045 | [4] -0.095 | [5] -0.109 | [6] 0.007 | [7] 0.047 | [8] 0.005 | [9] -0.023 | [10] 0.031 | [11] -0.032 | [12] -0.091 | [13] -0.061 | [14] 0.029 | [15] 0.018 | [17] 0.012 | [18] 0.147 | [19] -0.073 | [20] 0.087
active: [16] 0.207

VPS13B (UniProt Q7Z7G8)
Chain of UniProt Q7Z7G8 (Q7Z7G8 whole entry, looked up): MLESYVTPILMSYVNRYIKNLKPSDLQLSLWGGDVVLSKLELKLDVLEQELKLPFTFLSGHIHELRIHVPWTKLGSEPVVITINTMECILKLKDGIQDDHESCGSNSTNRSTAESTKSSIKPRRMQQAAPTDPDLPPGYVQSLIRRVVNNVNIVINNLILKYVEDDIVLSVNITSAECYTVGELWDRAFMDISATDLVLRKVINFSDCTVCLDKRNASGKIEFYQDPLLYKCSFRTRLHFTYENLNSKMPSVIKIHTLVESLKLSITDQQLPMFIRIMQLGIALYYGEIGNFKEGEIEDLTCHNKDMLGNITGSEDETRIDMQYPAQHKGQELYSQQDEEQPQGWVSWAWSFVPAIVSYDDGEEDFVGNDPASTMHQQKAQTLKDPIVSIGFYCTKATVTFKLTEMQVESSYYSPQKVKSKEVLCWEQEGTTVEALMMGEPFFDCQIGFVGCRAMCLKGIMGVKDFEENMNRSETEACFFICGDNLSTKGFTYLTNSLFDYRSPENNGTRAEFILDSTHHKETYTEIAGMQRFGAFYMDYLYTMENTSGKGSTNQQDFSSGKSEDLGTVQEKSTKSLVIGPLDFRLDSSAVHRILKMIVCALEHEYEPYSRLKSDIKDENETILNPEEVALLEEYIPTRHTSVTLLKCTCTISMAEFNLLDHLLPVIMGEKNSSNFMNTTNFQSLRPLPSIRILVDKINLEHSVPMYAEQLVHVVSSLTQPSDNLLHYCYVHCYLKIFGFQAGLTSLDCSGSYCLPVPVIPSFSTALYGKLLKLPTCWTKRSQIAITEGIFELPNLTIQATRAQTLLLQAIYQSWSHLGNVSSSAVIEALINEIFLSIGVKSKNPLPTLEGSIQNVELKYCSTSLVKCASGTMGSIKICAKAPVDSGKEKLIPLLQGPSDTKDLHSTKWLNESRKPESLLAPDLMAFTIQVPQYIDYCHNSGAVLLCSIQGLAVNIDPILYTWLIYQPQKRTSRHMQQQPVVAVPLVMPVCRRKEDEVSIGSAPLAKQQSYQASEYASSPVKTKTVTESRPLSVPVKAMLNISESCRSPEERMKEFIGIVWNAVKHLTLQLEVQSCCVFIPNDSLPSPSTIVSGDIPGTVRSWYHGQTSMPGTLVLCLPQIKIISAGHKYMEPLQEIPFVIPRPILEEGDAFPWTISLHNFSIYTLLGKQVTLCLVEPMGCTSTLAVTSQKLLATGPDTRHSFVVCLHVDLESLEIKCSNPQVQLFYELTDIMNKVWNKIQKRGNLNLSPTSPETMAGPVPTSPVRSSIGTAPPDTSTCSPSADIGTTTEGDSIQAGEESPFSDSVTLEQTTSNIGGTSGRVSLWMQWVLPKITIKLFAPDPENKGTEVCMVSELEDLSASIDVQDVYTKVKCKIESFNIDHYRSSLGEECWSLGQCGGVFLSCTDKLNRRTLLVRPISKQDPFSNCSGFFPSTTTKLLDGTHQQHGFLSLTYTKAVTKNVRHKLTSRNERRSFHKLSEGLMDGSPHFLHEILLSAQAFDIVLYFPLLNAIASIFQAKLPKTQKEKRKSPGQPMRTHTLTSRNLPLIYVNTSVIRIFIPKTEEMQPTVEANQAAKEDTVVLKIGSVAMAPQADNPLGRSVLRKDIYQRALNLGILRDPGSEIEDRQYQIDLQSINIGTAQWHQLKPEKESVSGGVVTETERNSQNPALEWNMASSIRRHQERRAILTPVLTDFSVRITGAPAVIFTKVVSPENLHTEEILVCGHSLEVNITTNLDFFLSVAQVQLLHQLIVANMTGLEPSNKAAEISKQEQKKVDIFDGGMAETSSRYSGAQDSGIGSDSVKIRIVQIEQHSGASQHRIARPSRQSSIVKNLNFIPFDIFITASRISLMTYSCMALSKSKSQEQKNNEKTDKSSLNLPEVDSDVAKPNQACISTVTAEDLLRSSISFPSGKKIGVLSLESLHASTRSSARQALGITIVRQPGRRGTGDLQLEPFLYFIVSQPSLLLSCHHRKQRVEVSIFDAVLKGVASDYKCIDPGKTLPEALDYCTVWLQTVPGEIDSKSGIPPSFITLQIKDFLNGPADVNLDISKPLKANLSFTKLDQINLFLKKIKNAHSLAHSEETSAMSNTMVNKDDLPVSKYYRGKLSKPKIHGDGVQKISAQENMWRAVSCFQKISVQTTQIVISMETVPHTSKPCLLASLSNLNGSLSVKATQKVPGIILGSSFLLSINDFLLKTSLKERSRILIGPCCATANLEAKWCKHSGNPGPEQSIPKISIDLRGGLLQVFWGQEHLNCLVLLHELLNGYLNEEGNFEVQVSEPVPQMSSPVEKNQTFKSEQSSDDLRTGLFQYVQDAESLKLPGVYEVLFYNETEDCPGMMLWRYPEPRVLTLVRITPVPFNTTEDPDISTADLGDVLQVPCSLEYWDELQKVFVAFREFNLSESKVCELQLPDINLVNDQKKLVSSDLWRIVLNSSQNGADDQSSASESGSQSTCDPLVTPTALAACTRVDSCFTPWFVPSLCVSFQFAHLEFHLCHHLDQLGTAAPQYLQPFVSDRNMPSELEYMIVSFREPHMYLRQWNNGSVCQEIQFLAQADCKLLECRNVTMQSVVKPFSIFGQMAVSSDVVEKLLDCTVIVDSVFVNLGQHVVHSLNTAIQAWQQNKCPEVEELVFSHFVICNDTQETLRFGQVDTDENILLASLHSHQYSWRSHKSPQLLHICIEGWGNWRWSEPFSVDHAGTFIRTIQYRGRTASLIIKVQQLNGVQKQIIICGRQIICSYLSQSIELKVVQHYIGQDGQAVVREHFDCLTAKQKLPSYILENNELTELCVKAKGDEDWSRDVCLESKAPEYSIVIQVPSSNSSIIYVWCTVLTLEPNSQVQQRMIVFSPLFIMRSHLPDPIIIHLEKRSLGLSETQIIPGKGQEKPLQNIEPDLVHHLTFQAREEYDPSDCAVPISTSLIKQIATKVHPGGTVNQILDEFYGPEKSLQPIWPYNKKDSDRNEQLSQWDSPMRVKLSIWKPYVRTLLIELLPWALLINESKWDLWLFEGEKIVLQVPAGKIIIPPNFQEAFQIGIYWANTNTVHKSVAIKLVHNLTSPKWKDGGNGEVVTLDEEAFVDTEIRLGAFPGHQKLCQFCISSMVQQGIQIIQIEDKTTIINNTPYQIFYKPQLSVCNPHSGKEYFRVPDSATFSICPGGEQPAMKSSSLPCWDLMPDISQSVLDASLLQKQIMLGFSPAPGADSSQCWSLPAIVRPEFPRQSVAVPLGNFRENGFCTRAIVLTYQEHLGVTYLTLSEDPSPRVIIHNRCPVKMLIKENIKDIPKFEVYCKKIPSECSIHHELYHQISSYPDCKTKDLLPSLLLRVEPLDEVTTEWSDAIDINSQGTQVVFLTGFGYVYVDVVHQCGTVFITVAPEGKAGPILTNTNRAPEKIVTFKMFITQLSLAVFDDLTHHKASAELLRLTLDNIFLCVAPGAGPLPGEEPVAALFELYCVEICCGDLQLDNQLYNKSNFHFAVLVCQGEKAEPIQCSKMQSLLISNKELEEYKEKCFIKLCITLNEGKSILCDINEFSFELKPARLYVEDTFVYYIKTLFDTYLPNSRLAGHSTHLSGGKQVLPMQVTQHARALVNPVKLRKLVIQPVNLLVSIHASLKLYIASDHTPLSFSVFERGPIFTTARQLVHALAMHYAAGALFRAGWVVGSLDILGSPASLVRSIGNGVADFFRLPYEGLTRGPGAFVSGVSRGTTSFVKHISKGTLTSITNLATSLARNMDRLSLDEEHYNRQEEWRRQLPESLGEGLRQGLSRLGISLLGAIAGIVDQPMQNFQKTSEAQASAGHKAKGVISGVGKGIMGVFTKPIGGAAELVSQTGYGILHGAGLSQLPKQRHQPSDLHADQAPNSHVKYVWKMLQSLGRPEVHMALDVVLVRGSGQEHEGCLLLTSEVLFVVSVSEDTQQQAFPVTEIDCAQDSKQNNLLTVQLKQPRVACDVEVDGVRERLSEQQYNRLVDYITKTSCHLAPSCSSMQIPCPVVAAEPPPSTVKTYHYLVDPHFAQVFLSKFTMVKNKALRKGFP
inactive: [1] -0.075 | [2] -0.012 | [3] -0.005 | [4] 0.049 | [5] 0.047 | [6] -0.004 | [7] 0.005 | [8] 0.029 | [9] 0.037 | [10] 0.01 | [11] -0.064 | [12] -0.033 | [13] -0.069 | [14] -0.039 | [15] -0.033 | [16] 0.041 | [17] 0.018 | [18] 0.038 | [19] -0.043 | [20] -0.03

UXT isoform 2 (UniProt Q9UBK9)
Chain of UniProt Q9UBK9 (Q9UBK9 whole entry, looked up): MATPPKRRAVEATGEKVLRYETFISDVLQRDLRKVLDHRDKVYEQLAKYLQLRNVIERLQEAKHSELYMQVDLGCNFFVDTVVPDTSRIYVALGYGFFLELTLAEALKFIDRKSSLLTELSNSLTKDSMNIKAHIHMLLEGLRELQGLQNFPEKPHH
inactive: [1] 0.016 | [2] 0.036 | [3] 0.04 | [4] -0.068 | [5] -0.033 | [6] 0.001 | [7] 0.11 | [8] 0.026 | [9] -0.144 | [10] 0.014 | [11] -0.041 | [12] -0.067 | [13] -0.108 | [14] -0.011 | [15] 0.004 | [16] 0.047 | [17] 0.129 | [18] -0.033 | [19] -0.051 | [20] 0.007

WASHC5 (UniProt Q12768)
inactive: [1] -0.052 | [2] 0.044 | [3] -0.046 | [4] -0.001 | [5] -0.112 | [6] -0.004 | [7] 0.005 | [8] 0.086 | [9] -0.001 | [10] 0.027 | [11] 0 | [12] -0.011 | [14] -0.047 | [15] 0.04 | [16] 0.022 | [17] 0.074 | [18] 0.045 | [19] 0.038 | [20] -0.012
active: [13] -0.232

VRK1 (UniProt Q99986)
inactive: [1] 0.035 | [2] 0.078 | [3] -0.074 | [5] -0.224 | [6] 0.164 | [7] 0.057 | [8] 0.028 | [9] -0.041 | [10] 0.008 | [11] -0.056 | [12] 0.025 | [13] -0.11 | [14] -0.144 | [15] 0.059 | [16] 0.046 | [17] 0.023 | [18] -0.028 | [19] -0.138 | [20] 0.063
active: [4] 0.542

WARS2 (UniProt Q9UGM6)
inactive: [1] -0.183 | [2] 0.016 | [3] -0.086 | [4] -0.008 | [5] -0.147 | [6] 0.047 | [7] 0.022 | [8] -0.056 | [9] -0.046 | [11] -0.082 | [12] -0.019 | [13] -0.101 | [14] -0.08 | [15] 0.076 | [16] 0.037 | [17] 0.095 | [18] 0.07 | [19] 0.01 | [20] -0.023
active: [10] -0.569

WDR46 (UniProt O15213)
inactive: [1] 0.251 | [2] -0.026 | [3] -0.055 | [4] 0.117 | [5] 0.364 | [6] 0.096 | [7] -0.376 | [8] -0.187 | [9] 0.084 | [10] -0.093 | [11] 0.098 | [12] 0.083 | [13] 0.253 | [14] 0.177 | [15] -0.027 | [16] -0.042 | [17] -0.139 | [18] 0.173 | [19] 0.257 | [20] -0.143

VPS39 (UniProt Q96JC1)
inactive: [1] -0.032 | [2] 0.069 | [3] -0.019 | [4] -0.068 | [5] -0.15 | [6] -0.017 | [7] 0.033 | [8] 0.003 | [9] -0.058 | [10] 0.027 | [11] 0.026 | [12] -0.119 | [13] -0.195 | [14] -0.039 | [15] 0.05 | [16] 0.101 | [17] 0.01 | [18] -0.004 | [19] 0.055 | [20] -0.042

WRB (UniProt O00258)
Chain of UniProt O00258 (O00258 whole entry, looked up): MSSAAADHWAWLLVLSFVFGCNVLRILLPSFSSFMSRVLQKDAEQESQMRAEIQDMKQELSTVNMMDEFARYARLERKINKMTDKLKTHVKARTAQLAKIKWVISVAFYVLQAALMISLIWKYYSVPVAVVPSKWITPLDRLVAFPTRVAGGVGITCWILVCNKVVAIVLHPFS
inactive: [1] -0.072 | [2] -0.011 | [3] 0.015 | [4] 0.005 | [5] 0.031 | [6] -0.036 | [7] -0.011 | [8] 0.089 | [9] 0.024 | [10] 0.052 | [11] 0.003 | [12] 0.019 | [13] -0.018 | [14] 0.006 | [15] -0.011 | [16] -0.035 | [17] 0.034 | [18] 0.028 | [19] 0.062 | [20] -0.042

TXNRD1 (UniProt Q16881)
Chain of UniProt Q16881 (Q16881 whole entry, looked up): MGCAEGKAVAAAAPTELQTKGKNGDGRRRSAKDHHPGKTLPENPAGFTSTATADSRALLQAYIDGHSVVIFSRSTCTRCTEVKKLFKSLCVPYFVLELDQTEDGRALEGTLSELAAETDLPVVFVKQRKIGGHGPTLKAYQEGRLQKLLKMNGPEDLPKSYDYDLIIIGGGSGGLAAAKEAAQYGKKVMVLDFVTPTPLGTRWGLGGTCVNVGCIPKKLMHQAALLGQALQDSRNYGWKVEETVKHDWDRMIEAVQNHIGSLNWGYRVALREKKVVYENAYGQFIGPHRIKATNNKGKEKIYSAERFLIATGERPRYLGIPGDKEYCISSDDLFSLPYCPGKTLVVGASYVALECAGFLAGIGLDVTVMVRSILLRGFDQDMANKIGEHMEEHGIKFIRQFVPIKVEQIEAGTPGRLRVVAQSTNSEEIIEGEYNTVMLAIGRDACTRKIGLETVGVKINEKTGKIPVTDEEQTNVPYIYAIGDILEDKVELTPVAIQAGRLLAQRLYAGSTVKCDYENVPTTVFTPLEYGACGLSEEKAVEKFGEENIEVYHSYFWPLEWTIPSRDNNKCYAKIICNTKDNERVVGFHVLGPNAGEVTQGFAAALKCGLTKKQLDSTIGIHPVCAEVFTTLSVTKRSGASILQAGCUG
inactive: [1] -0.012 | [2] -0.011 | [3] 0.097 | [4] -0.013 | [5] -0.013 | [6] -0.002 | [7] 0.067 | [8] 0.021 | [9] -0.107 | [11] -0.082 | [12] -0.052 | [13] -0.077 | [14] -0.007 | [15] -0.027 | [16] -0.005 | [17] 0.017 | [18] -0.036 | [19] -0.122 | [20] 0.006
active: [10] 0.225

Source: the supplement of paper PMC10849652
